From PubChem BioAssay
The full list was thinned out, with hits kept by preference.
Pf Dd2 growth = qHTS Primary assay for Inhibitors of Plasmodium falciparum Dd2 growth in vitro. P. falciparum Dd2 growth, SYBR Green, 72 h. Potency, µM (doses to about 28.9 µM), usual class: inhibitors. actives 4.3% (n = 120,000). AID 1347417, 2020; active means well fitted inhibition curve with a large enough effect; further: nearly all actives have a fitted effect of over 65% in size
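Infected erythrocytes (Dd2, 0.3% parasitemia, 2.5% hematocrit final) are added to compound in RPMI-1640/Albumax II medium, grown 72 h at 37C in low oxygen, then lysed with saponin/Triton-X containing SYBR Green and read by fluorescence.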
Numbers stand for hits; – = inactive; [ ] = another dose, or the depositor's remark.

SMILES | Pf Dd2 growth
CN1Cc2ccc(NCc3ccccc3)nc2C(C)(C(=O)NCc2cccnc2)C1 (stereo not given) | –
Cc1cnc(C(=O)NC2C[C@H]3CC[C@@H](C2)N3C(=O)Nc2cccc(C(F)(F)F)c2)cn1 (stereo not given in full) | –
CN1C[C@H]2CN(c3cncc(C(N)=O)n3)C[C@@]2(C(=O)O)C1 | –
O=C(Nc1ccc(-c2nnc3n2CCCC3)cc1)C1CCC1 | –
O=C(c1cn2cc(-c3ccccc3Cl)n(CC3CC3)c(=O)c2n1)N1CC[C@@H](O)C1 | –
CC1=C[C@@H](CN2CCC(C(N)=O)CC2)[C@H](C(C)C)C[C@H]1Cc1nnc(C)o1 | –
COCCNc1nc2cc(-c3nc(-c4cccnn4)no3)ccc2n1C | 6.31µM
COCCN1Cc2ccc(NCc3ccccc3)nc2C(C)(C(=O)NCc2ccccc2)C1 (stereo not given) | –
Cc1ccc(CN2C(=O)OC(c3cccc(NC(=O)c4ccccc4)c3)C2C(=O)NCCC(C)C)cc1 (stereo not given) | 7.1µM
O=C(NC1CCCCC1)N1CCCC(Cn2cnc3cccnc32)C1 (stereo not given) | –
COC(=O)CNC(=O)c1cc(-c2cnccc2Cl)c2cccn2n1 | –
CCN1CCN(C(=O)c2ccc3c(c2)N(Cc2ccccc2F)C(=O)c2ccccc2S3=O)CC1 (stereo not given) | 0.28µM
Clc1ccccc1C1(c2ccnc(C3CC3)n2)CCNCC1 | 2.2µM
CC(=O)c1cc(C(=O)N2C[C@@H](C(=O)O)[C@H](c3ccccc3)C2)c(=O)[nH]c1C | –
O=C1NC2(Cc3ccccc31)CN(Cc1c[nH]c3ccccc13)C2 | –
COc1cc(OC)c(C(=O)N2CC[C@H](CO)[C@@H](O)C2)cc1OC | –
Cc1ccc(C)c(C(=O)NC2CCN(c3cc(C(F)(F)F)nc(C)n3)CC2)c1 | –
CN1CC(=O)N(c2ccccc2F)Cc2c(NCC(C)(C)C)ncnc21 | –
COc1ccc(CNC(=O)c2cc(C3CC3)nc3c2c(C)nn3-c2cccc(Cl)c2C)cc1 | –
C[S+](=O)([O-])N1Cc2ccccc2CC2(CCCN(Cc3ccccc3)C2)C1 (stereo not given) | –
CCS(=O)(=O)Nc1ccc(C2(C(=O)NC3CCCC3)CCCCC2)cc1 | –
Fc1ccc(CNCc2cccnc2N2CCN(c3ccccn3)CC2)cc1F | 5.01µM
COc1ccc(CCNC(=O)c2ccc3c(Cl)c4c(nc3c2)CCCC4)c(OC)c1 | –
COc1ccc(C2Cn3cnc(C(=O)N4CCC(C(=O)NCc5cccnc5)CC4)c3CO2)cc1 (stereo not given) | –
O=c1[nH]nc2n1CCN(Cc1ccc3c(c1)CCO3)CC2 | –
SMILES | Pf Dd2 growth
Cc1cc(CN2CCC(N3CCOCC3=O)CC2)no1 | –
CCOC(=O)c1ccc(NC(=O)c2c(NCc3cc(OC)c(OC)cc3OC)sc3c2CCCC3)cc1 | 12.6µM
COc1ccc(C2Cn3cnc(C(=O)N4CCC(C(=O)Nc5ccc(C)cc5)CC4)c3CO2)cc1 (stereo not given) | –
Cc1cnc(C(=O)NC2C[C@H]3CC[C@@H](C2)N3C(=O)CCc2ccccc2)cn1 (stereo not given in full) | –
COCCNC(=O)NC[C@H]1O[C@@H]2C[C@@H](CC(=O)NCc3cnn(C)c3)O[C@@H]2[C@@H]1O | –
COc1cccc(OC)c1-c1c(-c2ccccc2)ncn1CCCSC | 10µM
COc1ccc(C(=O)N2CCC3(CC2)CC(OC)CCO3)cn1 (stereo not given) | –
O=C(NCc1cccc(Cl)c1)c1cc2c(s1)CCN(C(=O)c1ccccc1)C2 | 10µM
COc1ccc(C(=O)N2CCC3(CC2)N=C(c2cccc(Br)c2)NO3)c(OC)c1 | –
COc1ccc(Nc2cc(C(=O)NC3CCC(C)CC3)c3ccccc3n2)cc1OC (stereo not given) | –
Cc1ccc(NC(=O)c2ccc(-c3cccc(Cl)c3C)o2)cc1 | –
CCN(CC)C1CCN(C(=O)c2cc(OC)ccc2OC2CCN(C(=O)C3CC3)CC2)C1 (stereo not given) | –
Cc1ccc(C)c(Nc2nn3c(=O)c4ccc(C(=O)NC5CCCCC5)cc4nc3s2)c1 | –
c1ccc(CN2C[C@H]3CCNC[C@H]32)cc1 | –
CCCCc1cc(C[C@H]2CNCC[C@H]2CC(=O)NCc2ccccc2)no1 | –
CC(C)CCNC(=O)CCc1nnc(-c2ccc(OC(C)C)cc2)[nH]c1=O | –
O=C(NC1C[C@H]2CC[C@@H](C1)N2C(=O)CCC1CCCC1)c1ccncc1 (stereo not given in full) | –
COc1cccc(CC(=O)N2CCCn3nc(C)c(-c4ccccc4-c4ccccc4)c32)c1 | 10µM
COc1ccccc1N1CCN(C(=O)c2cc(-c3ccccc3O)on2)CC1 | –
Cc1cnc(C2CCC2)n1CCNS(=O)(=O)c1ccccc1 | –
COC(=O)CNC(=O)c1nc(-c2ccsc2)c2cnccn12 | –
CCCN(C)C(=O)c1onc(-c2ccc(OC)cc2)c1[C@H](C)O | –
CCOc1ccc(CC(=O)N2CCC3(CC2)CN(C(C)=O)CC3COC)cc1 (stereo not given) | –
CCCN(C(=O)c1nn(-c2ccc(OC)c(Cl)c2)c(=O)c2c1c1ccccc1n2C)c1ccccc1F | –
O=C(/C=C/c1ccco1)Nc1ccc(F)cc1 | –
SMILES | Pf Dd2 growth
Cc1ccc(S(=O)(=O)N2CCCC(Cn3c(C)nc4cccnc43)C2)cc1F (stereo not given) | –
O=C(NC1CCN(c2cc(-c3ccc(F)cc3)[nH]n2)C1)c1cccc(F)c1 (stereo not given) | –
COC1CN(c2cccc(F)c2)C12CCN(C(=O)C1CCCCC1)CC2 (stereo not given) | 10µM
CN(C)c1nc2c(c(=O)[nH]1)CCN(Cc1ccc(F)cc1Cl)CC2 | 1µM
COc1ccc(C(=O)NC2CCCN(c3cc(-c4ccccc4)[nH]n3)C2)cc1 (stereo not given) | –
COCCNc1ncc(C(=O)O)c(-c2cc(F)cc(F)c2)n1 | –
Cc1c(CN(C)C(=O)CC2C(=O)NCCN2CC(C)(C)C)[nH]c2ccccc12 (stereo not given) | –
COCCN1CCNc2nc(CNc3ccon3)n(Cc3ccccc3)c2C1=O | 11.2µM
CN(C)C(=O)NCC(=O)N1C[C@@H](C(=O)O)[C@H](c2ccc3c(c2)OCO3)C1 | –
Cc1cnn(CCC(=O)N[C@@H]2CN(Cc3ccccc3)C[C@H]2CN(C)C)c1 | –
COc1cccc(NC(=O)C2CCCN(S(=O)(=O)c3c(C)nn(C)c3C)C2)c1 (stereo not given) | –
COc1ccc(-n2cc(-c3ccc4c(c3)OCO4)n(CC(=O)Nc3cccc(C)c3)c2=O)cc1 | 12.6µM
Cn1nccc1C(=O)N1CCC(N2C(=O)C3(CCCCC3)C2c2ccccc2)CC1 (stereo not given) | –
CCOC(=O)C1(Cc2ccc(Cl)cc2)CCN(Cc2ccc(OC)cc2O)CC1 | 0.0891µM
COCCN(Cc1cccs1)C(=O)CN1CC2CC(C1)[C@H]1CCCC(=O)N1C2 (stereo not given in full) | –
O=C(CSc1nc2c([nH]c3ccccc32)c(=O)n1-c1ccccc1)Nc1ccccc1C(F)(F)F | –
O=C(CC1CCCCN(Cc2ccccc2)C1=O)N1CCN(c2ccc(F)cc2)CC1 (stereo not given) | 11.2µM
COCCNc1ncccc1-c1noc([C@@H]2CCCN2C2CCN(C)CC2)n1 | –
CCCCN(C)CCCNC(=O)c1cc(-c2ccc(Br)s2)nc2ccccc12 | 11.2µM
CC(C)CCN1CCn2c(nnc2-c2ccc(Cl)cc2)C1 | –
COc1ccc(C(CC(=O)NCc2ccccc2)c2c[nH]c3ccccc23)cc1OC (stereo not given) | –
Cn1cnnc1CC1CCN(C(=O)c2cc3c([nH]c2=O)CCCC3)CC1 | –
COc1cc(CN2C[C@@H]3C(=O)N(CCCN4CCCC4=O)C(=O)[C@@H]3C2)cc(OC)c1 | –
O=C1c2c(nc(COc3ccc4c(c3)OCO4)n2Cc2ccccc2)NCCN1Cc1ccccc1 | –
